A short description of assay [1]: NCI Yeast Anticancer Drug Screen. Data for the rad50 strain (AID 155).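 Further: 0% = growth of vehicle-only cultures of the same strain.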 Particulars: S. cerevisiae rad50 strain growth inhibition, active compounds read high. The method, boiled down:
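Readout: growth inhibition relative to vehicle-treated cultures. Compound exposure was carried out in a genetically defined yeast strain deficient in DNA damage repair.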

The nature of assay [2]: NCI Yeast Anticancer Drug Screen. Data for the mec2-1 strain (AID 157). Particulars: S. cerevisiae mec2-1 strain, active compounds read high. The method, boiled down:
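Readout is yeast growth inhibition, normalised to vehicle-treated controls, in the mec2-1 strain exposed to compound.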

Assay [3] can be described thus: NCI Yeast Anticancer Drug Screen. Data for the sgs1 mgt1 strain (AID 161).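 Further: 0% = growth of cultures given vehicle only.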 Particulars: S. cerevisiae sgs1 mgt1 strain, active compounds read high. The method, boiled down:
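Yeast cells carrying a defined DNA-repair defect were exposed to test compounds. Growth inhibition was measured relative to vehicle-treated controls.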

Assay [4] is described as follows: NCI Yeast Anticancer Drug Screen. Data for the cln2 rad14 strain (AID 165).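 Further: 0% = growth equal to vehicle treated cultures.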 Particulars: S. cerevisiae cln2 rad14 strain, active compounds read high. The gist of the method: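 Relative to vehicle controls, growth inhibition of compound-treated cln2 rad14 yeast was recorded.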
Assay [5] in a line: NCI Yeast Anticancer Drug Screen. Data for the bub3 strain (AID 167). Particulars: S. cerevisiae bub3 mutant strain, active compounds read high. The method, boiled down:
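Readout: yeast growth inhibition, expressed relative to vehicle-only wells. The test organism is a mutant strain from a panel with lesions in DNA repair or checkpoint genes.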

Assay [6] is described as follows: NCI Yeast Anticancer Drug Screen. Data for the mlh1 rad18 strain (AID 175). To be noted: S. cerevisiae mlh1 rad18 strain growth inhibition, active compounds read high. The method, boiled down: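 Test agents were incubated with a yeast strain of defined genotype (DNA damage repair defect). Inhibition of growth was derived by comparison with vehicle-exposed cultures.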

The mark [7] stands for this setting: at 5.0 µM (retest, dose inferred, filed as 0.5).
Where [8] appears, read: at 50.0 µM (retest, dose inferred, filed as 5.0).

The structures appear in SMILES notation. This is part of a sample that, as a whole, favours compounds with a hit. Of some 79,000 tested, about 15% had one in any assay. Values without a mark were called inactive. Active and inactive are the calls of the source. No stated cut-off is given here; in the data, active means growth inhibition above about 70%; inactive means the rest.

`OC(c1ccccc1)c1cccc(Br)c1` (stereo not given): the growth inhibition in assay [1] (setting [7]) was -2%; in assay [1] (setting [8]) it was 67%; in assay [1] (at 50.0 µM) it was 76.5% (active); in assay [2] (setting [7]), -11%; in assay [2] (setting [8]), 77% (active); in assay [2] (at 50.0 µM), 59.8%. Moreover, the growth inhibition in assay [3] (setting [7]) is -13%; in assay [3] (setting [8]) it was 55%; in assay [3] (at 50.0 µM) it was 52.9%; in assay [4] (setting [7]), -1%; in assay [4] (setting [8]) it was 48%; in assay [4] (at 50.0 µM), 42.6%. Further, the growth inhibition is -3% in assay [5] (setting [7]); 68% in assay [5] (setting [8]); 30.1% in assay [5] (at 50.0 µM); 14% in assay [6] (setting [7]); 77% (active) in assay [6] (setting [8]); 87.2% (active) in assay [6] (at 50.0 µM).
On to `COC(=O)C1(C)CCCC2(C)C3CC(=O)C(C(C)C)=CC3(O)CCC12` (stereo not given), for which the growth inhibition is 7% in assay [1] (setting [7]); 8% in assay [1] (setting [8]); 10.7% in assay [1] (at 50.0 µM); -1% in assay [2] (setting [7]); -3% in assay [2] (setting [8]); -3.25% in assay [2] (at 50.0 µM). For the same compound, the growth inhibition in assay [3] (setting [7]) was 4%; in assay [3] (setting [8]) it was -15%; in assay [3] (at 50.0 µM), 3.1%; in assay [4] (setting [7]), -75%; in assay [4] (setting [8]), -27%; in assay [4] (at 50.0 µM) it was 13.7%. In addition, the growth inhibition in assay [5] (setting [7]) was 5%; in assay [5] (setting [8]), 2%; in assay [5] (at 50.0 µM), 0.8%; in assay [6] (setting [7]), 15%; in assay [6] (setting [8]), 19%; in assay [6] (at 50.0 µM) it was -5.95%.
Consider `CCC(=O)Nc1ccc(NC(C)=O)cc1`, for which the growth inhibition is -6% in assay [1] (setting [7]); -9% in assay [1] (setting [8]); -17.6% in assay [1] (at 50.0 µM); -9% in assay [2] (setting [7]); 1% in assay [2] (setting [8]); -6.9% in assay [2] (at 50.0 µM). Moreover, the growth inhibition was -5% in assay [3] (setting [7]); 6% in assay [3] (setting [8]); -8.65% in assay [3] (at 50.0 µM); 6% in assay [4] (setting [7]); -16% in assay [4] (setting [8]); -11.6% in assay [4] (at 50.0 µM). The growth inhibition in assay [5] (setting [7]) was -10%; in assay [5] (setting [8]), -3%; in assay [5] (at 50.0 µM) it was 23.2%; in assay [6] (setting [7]), -8%; in assay [6] (setting [8]), -28%; in assay [6] (at 50.0 µM) it was -8.9%.
For the compound `COC(=O)C1c2cc(C)ccc2-c2ccc(C)cc21`, the growth inhibition is 31% in assay [1] (setting [7]); 2% in assay [1] (setting [8]); 13.6% in assay [1] (at 50.0 µM); 3% in assay [2] (setting [7]); -17% in assay [2] (setting [8]); 13.3% in assay [2] (at 50.0 µM). Moreover, the growth inhibition in assay [3] (setting [7]) is 0%; in assay [3] (setting [8]), 23%; in assay [3] (at 50.0 µM), 2.95%; in assay [4] (setting [7]), -14%; in assay [4] (setting [8]) it was 8%; in assay [4] (at 50.0 µM), 30.2%. In addition, the growth inhibition in assay [5] (setting [7]) is -10%; in assay [5] (setting [8]) it was 18%; in assay [5] (at 50.0 µM), 6.75%; in assay [6] (setting [7]) it was 4%; in assay [6] (setting [8]), 26%; in assay [6] (at 50.0 µM) it was 49.5%.
In the case of `CC1SC2=NC3=C(c4ccccc4C3=O)C(c3ccc(Cl)cc3)N2C1=O` (stereo not given), the growth inhibition in assay [1] (setting [7]) was -3%; in assay [1] (setting [8]) it was 75% (active); in assay [1] (at 50.0 µM), 58.7%; in assay [2] (setting [7]), -28%; in assay [2] (setting [8]), 81% (active); in assay [2] (at 50.0 µM), 33.8%. The growth inhibition in assay [3] (setting [7]) is -6%; in assay [3] (setting [8]), 69%; in assay [3] (at 50.0 µM), 73.2% (active); in assay [4] (setting [7]), 14%; in assay [4] (setting [8]), 84% (active); in assay [4] (at 50.0 µM), 56.3%. For the same compound, the growth inhibition in assay [5] (setting [7]) was -3%; in assay [5] (setting [8]), 88% (active); in assay [5] (at 50.0 µM), 51.8%; in assay [6] (setting [7]), -17%; in assay [6] (setting [8]), 91% (active); in assay [6] (at 50.0 µM), 53.4%.
In the case of `Nc1cccc2cccnc12`, the growth inhibition in assay [1] (setting [7]) was 31%; in assay [1] (setting [8]), 72% (active); in assay [1] (at 50.0 µM), 89.3% (active); in assay [2] (setting [7]), 8%; in assay [2] (setting [8]), 14%; in assay [2] (at 50.0 µM) it was 27%. For the same compound, the growth inhibition was 18% in assay [3] (setting [7]); 48% in assay [3] (setting [8]); 78.4% (active) in assay [3] (at 50.0 µM); 4% in assay [4] (setting [7]); 6% in assay [4] (setting [8]); 18.4% in assay [4] (at 50.0 µM). Also, the growth inhibition in assay [5] (setting [7]) is -3%; in assay [5] (setting [8]) it was -4%; in assay [5] (at 50.0 µM) it was 12.6%; in assay [6] (setting [7]), 29%; in assay [6] (setting [8]) it was 66%; in assay [6] (at 50.0 µM), 91% (active).
Turning to `CN(/N=C/C(O)C(O)C(O)CO)c1ccccc1` (stereo not given), the growth inhibition in assay [1] (setting [7]) is 20%; in assay [1] (setting [8]), 97% (active); in assay [1] (at 50.0 µM), 98% (active); in assay [2] (setting [7]), 3%; in assay [2] (setting [8]) it was 99% (active); in assay [2] (at 50.0 µM), 98.5% (active). Moreover, the growth inhibition is 9% in assay [3] (setting [7]); 99% (active) in assay [3] (setting [8]); 98.5% (active) in assay [3] (at 50.0 µM); 14% in assay [4] (setting [7]); 98% (active) in assay [4] (setting [8]); 98.5% (active) in assay [4] (at 50.0 µM). Further, the growth inhibition in assay [5] (setting [7]) was 36%; in assay [5] (setting [8]) it was 99% (active); in assay [5] (at 50.0 µM), 98.5% (active); in assay [6] (setting [7]), 47%; in assay [6] (setting [8]), 99% (active); in assay [6] (at 50.0 µM), 98.8% (active).
Consider `CC(C)CCCC(=O)CCCCCCC(=O)CCN(O)C(=O)C(N)CO` (stereo not given), for which the growth inhibition in assay [1] (setting [7]) is 98% (active); in assay [1] (setting [8]), 98% (active); in assay [1] (at 50.0 µM), 92.9% (active); in assay [2] (setting [7]), 99% (active); in assay [2] (setting [8]), 99% (active); in assay [2] (at 50.0 µM), 93.5% (active). Besides, the growth inhibition is 98% (active) in assay [3] (setting [7]); 99% (active) in assay [3] (setting [8]); 94.2% (active) in assay [3] (at 50.0 µM); 96% (active) in assay [4] (setting [7]); 97% (active) in assay [4] (setting [8]); 90.5% (active) in assay [4] (at 50.0 µM). Also, the growth inhibition in assay [5] (setting [7]) was 99% (active); in assay [5] (setting [8]), 98% (active); in assay [5] (at 50.0 µM) it was 93.4% (active); in assay [6] (setting [7]), 98% (active); in assay [6] (setting [8]) it was 98% (active); in assay [6] (at 50.0 µM) it was 92% (active).
`Cc1ccccc1N1C(=O)C(=O)c2cccc(C)c21`: the growth inhibition in assay [1] (setting [7]) was 2%; in assay [1] (setting [8]) it was 98% (active); in assay [1] (at 50.0 µM), 99.2% (active); in assay [2] (setting [7]) it was 0%; in assay [2] (setting [8]), 99% (active); in assay [2] (at 50.0 µM) it was 99.5% (active). For the same compound, the growth inhibition in assay [3] (setting [7]) was 1%; in assay [3] (setting [8]) it was 99% (active); in assay [3] (at 50.0 µM), 99.7% (active); in assay [4] (setting [7]), 1%; in assay [4] (setting [8]), 98% (active); in assay [4] (at 50.0 µM), 97% (active). The growth inhibition in assay [5] (setting [7]) was 2%; in assay [5] (setting [8]), 99% (active); in assay [5] (at 50.0 µM) it was 99.8% (active); in assay [6] (setting [7]), 0%; in assay [6] (setting [8]), 99% (active); in assay [6] (at 50.0 µM), 83.1% (active).
Take `CC(=O)Oc1ccc(C)c(C(C)C(Cl)(Cl)Cl)c1` (stereo not given): the growth inhibition in assay [1] (setting [7]) was 0%; in assay [1] (setting [8]), 30%; in assay [1] (at 50.0 µM) it was 65%; in assay [2] (setting [7]), -5%; in assay [2] (setting [8]), 50%; in assay [2] (at 50.0 µM), 42.8%. Further, the growth inhibition in assay [3] (setting [7]) is 12%; in assay [3] (setting [8]), 26%; in assay [3] (at 50.0 µM) it was 58.3%; in assay [4] (setting [7]) it was 8%; in assay [4] (setting [8]) it was 13%; in assay [4] (at 50.0 µM), 52.5%. Besides, the growth inhibition was -6% in assay [5] (setting [7]); 4% in assay [5] (setting [8]); 60% in assay [5] (at 50.0 µM); 0% in assay [6] (setting [7]); 27% in assay [6] (setting [8]); 81.2% (active) in assay [6] (at 50.0 µM).

The values are drawn from PubChem BioAssay (NCI).
